# Test results published in PubChem BioAssay (NCATS).
# “And” between values parts separate entries of the source, which are not always exact repeats. Equal values may be shown once. Inconclusive results are not listed. Entries that show only a call come without a potency. Unmarked numbers belong to inactive results. The source made the active and inactive calls. Calls come from the whole dose curve; as a rule, active = well fitted inhibition curve with a large enough effect; inconclusive = small, poorly fitted or top-dose-only effect; inactive = flat fitted curve, though single readings scatter. Numbered stars: 1 amine (or outer) side, 2 acyl side, 3 side chain; on linkers, the order of the positions; unused ones are H or OH. Bridge positions count the residues as written; N and C are the ends. Square brackets hold non-standard residues; d marks the D form. Peptide text beside a SMILES is read from it. I, II: the chains in the order shown. Actinocin(9to1) = Cc1c2oc3c(C)ccc(C(=O)[*:1])c3nc-2c(C(=O)[*:2])c(N)c1=O; NMeV = CN[C@H](C(=O)O)C(C)C; Sar = CNCC(=O)O
# How the values were obtained:
# GB4 = assay: qHTS profiling for inhibitors of Plasmodium falciparum proliferation (AID 504749); settings: P. falciparum in erythrocytes, SYBR Green DNA, 72 h; series mostly up to 28.7 µM
# Procedure, shortened: (§1)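 P. falciparum-infected erythrocytes (0.3% parasitemia, 2.5% hematocrit) incubated with compound 72 h at 37 C, 5% CO2. Parasite DNA detected by SYBR Green after lysis, overnight at room temperature; normalised to 0.29 uM artemisinin and DMSO.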
# HB3 = assay: as above; settings: P. falciparum in erythrocytes, SYBR Green DNA, 72 h; series mostly up to 28.7 µM
# Procedure, shortened: as §1
# ICS = assay: as above; settings: P. falciparum in erythrocytes, SYBR Green DNA, 72 h; series mostly up to 28.7 µM
# Procedure, shortened: as §1
# JCK = assay: as above; settings: P. falciparum in erythrocytes, SYBR Green DNA, 72 h; series mostly up to 28.7 µM
# Procedure, shortened: as §1
# N140 = assay: as above; settings: P. falciparum in erythrocytes, SYBR Green DNA, 72 h; series mostly up to 28.7 µM
# Procedure, shortened: as §1
# P93_24 = assay: as above; settings: P. falciparum in erythrocytes, SYBR Green DNA, 72 h; series mostly up to 28.7 µM
# Procedure, shortened: as §1
# P94_40 = assay: as above; settings: P. falciparum in erythrocytes, SYBR Green DNA, 72 h; series mostly up to 28.7 µM
# Procedure, shortened: as §1
# PAD = assay: as above; settings: P. falciparum in erythrocytes, SYBR Green DNA, 72 h; series mostly up to 28.7 µM
# Procedure, shortened: as §1
# PC15 = assay: as above; settings: P. falciparum in erythrocytes, SYBR Green DNA, 72 h; series mostly up to 28.7 µM
# Procedure, shortened: as §1
# PC26 = assay: as above; settings: P. falciparum in erythrocytes, SYBR Green DNA, 72 h; series mostly up to 28.7 µM
# Procedure, shortened: as §1
# PC49 = assay: as above; settings: P. falciparum in erythrocytes, SYBR Green DNA, 72 h; series mostly up to 28.7 µM
# Procedure, shortened: as §1
# SC27B = assay: as above; settings: P. falciparum in erythrocytes, SYBR Green DNA, 72 h; series mostly up to 28.7 µM
# Procedure, shortened: as §1
# TAB109 = assay: as above; settings: P. falciparum in erythrocytes, SYBR Green DNA, 72 h; series mostly up to 28.7 µM
# Procedure, shortened: as §1
# TAB165 = assay: as above; settings: P. falciparum in erythrocytes, SYBR Green DNA, 72 h; series mostly up to 28.7 µM
# Procedure, shortened: as §1
# W2 = assay: as above; settings: P. falciparum in erythrocytes, SYBR Green DNA, 72 h; series mostly up to 28.7 µM
# Procedure, shortened: as §1
# CRL-7250 = normal cell line; assay: Cytotoxic Profiling of Annotated Libraries Using Quantitative High-Throughput Screening (AID 1296008); settings: Five cell lines viability, CellTiter-Glo ATP luminescence, 48-72 h; max response: stronger effect = lower value
# Procedure, shortened: (§2)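 Cells exposed to compounds for 48 or 72 hr at 37 degrees Celsius. Viability read as ATP-coupled luminescence with CellTiter-Glo after 10 min at room temperature.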
# HEK293 = assay: as above; settings: Five cell lines viability, CellTiter-Glo ATP luminescence, 48-72 h; max response: stronger effect = lower value
# Procedure, shortened: as §2
# HaCat = assay: as above; settings: Five cell lines viability, CellTiter-Glo ATP luminescence, 48-72 h; max response: stronger effect = lower value
# Procedure, shortened: as §2
# KB-3-1 = assay: as above; settings: Five cell lines viability, CellTiter-Glo ATP luminescence, 48-72 h; max response: stronger effect = lower value
# Procedure, shortened: as §2
# TAB113 = assay: qHTS profiling for inhibitors of Plasmodium falciparum proliferation (AID 504749); settings: P. falciparum in erythrocytes, SYBR Green DNA, 72 h; series mostly up to 28.7 µM
# Procedure, shortened: as §1
# Note: nearly all actives have a fitted effect of over 60% in size.
# Potency is the fitted concentration of half-maximal effect.
smiles,measurement,setting,value
C[C@]12CCC(=O)C=C1CC[C@H]1[C@@H]3CC[C@](O)(C(=O)CO)[C@@]3(C)C[C@H](O)[C@@]12F,Potency,GB4,inactive
same,Potency,HB3,inactive
same,Potency,ICS,inactive
same,Potency,JCK,inactive
same,Potency,N140,inactive
same,Potency,P93_24,inactive
same,Potency,P94_40,inactive
same,Potency,PAD,inactive
same,Potency,PC15,inactive
same,Potency,PC26,inactive
same,Potency,PC49,inactive
same,Potency,SC27B,inactive
same,Potency,TAB109,inactive
same,Potency,TAB165,inactive
same,Potency,W2,inactive
same,max response,CRL-7250,-14.8%
same,max response,HEK293,-5.58%
same,max response,HaCat,-3.35%
same,max response,KB-3-1,18.3% and -1.2%
"Cc1c2oc3c(C)ccc(C(=O)N[C@@H]4C(=O)N[C@H](C(C)C)C(=O)N5CCC[C@H]5C(=O)N(C)CC(=O)N(C)[C@@H](C(C)C)C(=O)O[C@@H]4C)c3nc-2c(C(=O)N[C@@H]2C(=O)N[C@H](C(C)C)C(=O)N3CCC[C@H]3C(=O)N(C)CC(=O)N(C)[C@@H](C(C)C)C(=O)O[C@@H]2C)c(N)c1=O (I: T[dV]P[Sar][NMeV] / II: T[dV]P[Sar][NMeV]; ester I:1-I:C, II:1-II:C; linker I:N-II:N via Actinocin(9to1))",Potency,GB4,4.8 nM (active)
same,Potency,HB3,5 nM (active)
same,Potency,ICS,2.5 nM (active)
same,Potency,N140,3.5 nM (active)
same,Potency,P93_24,5 nM (active)
same,Potency,P94_40,4.5 nM (active)
same,Potency,PAD,5 nM (active)
same,Potency,PC15,11.2 nM (active)
same,Potency,PC26,5.4 nM (active)
same,Potency,SC27B,6.3 nM (active)
same,Potency,TAB109,4 nM (active)
same,Potency,TAB113,6.3 nM (active)
same,Potency,TAB165,4.5 nM (active)
same,Potency,W2,5.4 nM (active)
same,Potency,CRL-7250,4.2 nM (active)
same,Potency,HEK293,2.1 nM (active)
same,Potency,HaCat,18.8 nM (active)
same,Potency,KB-3-1,20.6 nM (active)
C[C@H](O)C(=O)Nc1c(I)c(C(=O)NC(CO)CO)c(I)c(C(=O)NC(CO)CO)c1I,Potency,GB4,inactive
same,Potency,HB3,inactive
same,Potency,ICS,inactive
same,Potency,JCK,inactive
same,Potency,N140,inactive
same,Potency,P93_24,inactive
same,Potency,P94_40,inactive
same,Potency,PAD,inactive
same,Potency,PC15,inactive
same,Potency,PC26,inactive
same,Potency,PC49,inactive
same,Potency,SC27B,inactive
same,Potency,TAB109,inactive
same,Potency,TAB113,inactive
same,Potency,TAB165,inactive
same,Potency,W2,inactive
same,outcome,CRL-7250,inactive
same,max response,HEK293,-5.81%
same,outcome,HaCat,inactive
same,max response,KB-3-1,3.55%
Cc1cc(O)c(C(C)C)cc1Cl,Potency,ICS,10000 nM (active)
same,Potency,JCK,inactive
same,Potency,N140,inactive
same,Potency,P93_24,inactive
same,Potency,P94_40,inactive
same,Potency,PAD,inactive
same,Potency,PC15,inactive
same,Potency,PC26,inactive
same,Potency,PC49,inactive
same,Potency,SC27B,inactive
same,Potency,TAB109,inactive
same,Potency,TAB113,inactive
same,max response,CRL-7250,-3.05%
same,outcome,HEK293,inactive
same,outcome,HaCat,inactive
same,max response,KB-3-1,1.71%
C=CCc1ccc(O)c(OC)c1,Potency,GB4,inactive
same,Potency,HB3,inactive
same,Potency,ICS,inactive
same,Potency,JCK,inactive
same,Potency,N140,inactive
same,Potency,P94_40,inactive
same,Potency,PAD,inactive
same,Potency,PC15,inactive
same,Potency,PC26,inactive
same,Potency,PC49,inactive
same,Potency,SC27B,inactive
same,Potency,TAB109,inactive
same,Potency,TAB113,inactive
same,Potency,TAB165,inactive
same,Potency,W2,inactive
same,outcome,CRL-7250,inactive
same,outcome,HEK293,inactive
same,max response,HaCat,-0.0642%
same,max response,KB-3-1,3.55%
O=c1ccc2ccccc2o1,Potency,GB4,inactive
same,Potency,HB3,inactive
same,Potency,ICS,inactive
same,Potency,JCK,inactive
same,Potency,N140,inactive
same,Potency,P93_24,inactive
same,Potency,P94_40,inactive
same,Potency,PAD,inactive
same,Potency,PC15,inactive
same,Potency,PC26,inactive
same,Potency,PC49,inactive
same,Potency,SC27B,inactive
same,Potency,TAB109,inactive
same,Potency,TAB113,inactive
same,Potency,TAB165,inactive
same,Potency,W2,inactive
same,outcome,CRL-7250,inactive
same,outcome,HEK293,inactive
same,max response,HaCat,-0.31%
same,max response,KB-3-1,-9.75%
CN1CCC[C@@H]1c1cccnc1,Potency,GB4,inactive
same,Potency,HB3,inactive
same,Potency,ICS,inactive
same,Potency,JCK,inactive
same,Potency,N140,inactive
same,Potency,P93_24,inactive
same,Potency,P94_40,inactive
same,Potency,PAD,inactive
same,Potency,PC15,inactive
same,Potency,PC26,inactive
same,Potency,PC49,inactive
same,Potency,SC27B,inactive
same,Potency,TAB109,inactive
same,Potency,TAB113,inactive
same,Potency,TAB165,inactive
same,Potency,W2,inactive
same,max response,CRL-7250,-7.79%
same,max response,HEK293,-4.75%
same,outcome,HaCat,inactive
same,max response,KB-3-1,-0.673%
CCOC(=O)COc1ccc2c(C)c(CCN(CC)CC)c(=O)oc2c1Cl,Potency,GB4,inactive
same,Potency,HB3,inactive
same,Potency,ICS,inactive
same,Potency,JCK,inactive
same,Potency,N140,inactive
same,Potency,P93_24,inactive
same,Potency,P94_40,inactive
same,Potency,PAD,inactive
same,Potency,PC15,inactive
same,Potency,PC26,inactive
same,Potency,PC49,inactive
same,Potency,SC27B,inactive
same,Potency,TAB109,inactive
same,Potency,TAB113,inactive
same,Potency,W2,inactive
same,Potency,CRL-7250,29900 nM (active)
same,outcome,HEK293,inactive
same,max response,HaCat,-12.1%
same,max response,KB-3-1,7.91%
